Here are results for 95 molecules from PubChem BioAssay AID463173 (ICCB-Longwood Screening Facility, Harvard Medical School, 2010).

In all, about 52,000 compounds went through this assay and about 4,300 (8.3%) were called active. No stated cut-off is given here; in the data, active means survival mostly below about 52% (no sharp cut-off); inactive means mostly above about 56%. What follows is part of a selection rich in actives, with near analogues and random picks from the rest.

The subject of this test is DeltatarO mutant. Put plainly: S. aureus survival, RN4220 and DeltatarO strains – OD600, teichoic acid synthesis inhibitors, primary screen (AID 463173). The following applies: S. aureus RN4220 wild type/DeltatarO growth, OD600, 18 h, stronger effect = lower value, screened at 18.75 µg/mL (by protocol).
For the molecule `CCS(=O)(=O)CCSc1nc(-c2ccc(Br)cc2)cc(-c2ccccc2)c1C#N`, the survival is 85% (inactive).

As to `CCN(c1ccc(OC)cc1)S(=O)(=O)c1ccc2[nH]c3c(c2c1)CCCCC3`, the survival is 80% (inactive). On to `Cc1cc(N2CCC(C)CC2)nc2ccc(NC(=O)CCC(=O)N3CCN(c4cccc(C(F)(F)F)c4)CC3)cc12`, for which the survival is 31% (active). As for `Nc1ccc2c(c1)OC1(CCCCC1)O2`, the figure is 55% (active); as for `CCS/C(=C(\C#N)C(N)=O)c1ccc(-c2ccccc2)[nH]1`, 59% (inactive); as for `CCN(CCCNC(=O)c1cc2cc3cc(C)ccc3nc2s1)c1cccc(C)c1`, 102% (inactive). As for `COc1cccc(CNC(=O)CCn2c(=O)c3cccn3c3ccc(F)cc32)c1OC`, the figure is 59% (inactive); as for `COc1ccc(Nc2c3c(nc4ccc(NC(=O)c5cc(Cl)ccc5OC)cc24)CCCC3)cc1OC`, 70% (inactive); as for `CCCC(=O)Nc1nnc(CCC)s1`, 80% (inactive). The same measure for `COc1ccc2c(c1)N(C)/C(=C1/SC(=O)N(c3ccccc3)C1=O)S2`: 94% (inactive); for `CN(Cc1ccccc1)C(=O)c1cc2c(s1)-c1ccc(Cl)cc1SC2`: 86% (inactive). Turning to `CC(C)NC(=O)C1CC(c2ccc(Cl)cc2)=NO1` (stereo not given), the survival was 84% (inactive).

With `COC(=O)c1cccc(NC(=O)Nc2cc(C(=O)NCc3cccc(F)c3)ccc2N2CCCC2)c1`, the survival is 91% (inactive). As for `COc1ccc(NC(=O)c2cn(-c3ccccc3)nc2-c2ccc(C)cc2)cc1`, the figure is 63% (inactive). The same measure for `O=C(Nc1ccc(F)cc1F)c1cc(S(=O)(=O)N2CCCCC2)c[nH]1`: 83% (inactive); for `CC(C)Cc1nn2c(=O)cc(COC(=O)c3ccc4c(c3)OCO4)nc2s1`: 73% (inactive). Consider `CCN(CC)CCNC(=O)c1c2c(nc3ccccc13)C(=O)N(C1CCCCC1)C2`, for which the survival is 94% (inactive). As for `FC(F)(F)c1nnc2c3ccccc3nc(-c3ccccc3)n12`, the figure is 29% (active); as for `CC(=O)N1c2c(cc(Br)cc2S(=O)(=O)Nc2ccccc2C)CC1C` (stereo not given), 68% (inactive). Consider `CCOC(=O)C1CCCN(S(=O)(=O)c2ccc3c(c2)N(C)C(=O)CC(=O)N3C)C1` (stereo not given), for which the survival is 106% (inactive). As to `COC(=O)c1c(NC(=O)c2ccccc2C(=O)O)sc2c1CCCC2`, the survival is 92% (inactive). As to `CCOC(=O)COc1ccc(C)cc1C(=O)c1ccn2nc(-c3ccc(F)cc3)cc2n1`, the survival is 69% (inactive). For `CCOc1ccccc1NC(=O)N1CCCC(c2nc3c(nnn3Cc3ccc(C)cc3)c(=O)[nH]2)C1` (stereo not given), the survival was 82% (inactive). For the molecule `CCN(CC)S(=O)(=O)c1ccc2c(c1)N(CC(=O)Nc1cccc(C(C)=O)c1)C(=O)CO2`, the survival is 84% (inactive).

For `CCCCN(C)CCNC(=O)c1cc2c(=O)n(C)c3ccccc3c2n1C`, the survival is 90% (inactive).

In the case of `CCOC(=O)c1cc2c(=O)n3ccccc3nc2n(C(C)C)c1=NC(=O)c1cc2ccccc2o1`, the survival is 25% (active). The same measure for `Cc1c(C(=O)Nc2ccc(-n3c(C)nc4ccccc4c3=O)cc2)cccc1[N+](=O)[O-]`: 99% (inactive). For the molecule `COc1cccc(NC(=O)C(Cc2ccccc2)NS(=O)(=O)c2ccc3c(c2)c(=O)n(C)c(=O)n3C)c1` (stereo not given), the survival is 79% (inactive). The same measure for `O=C(CC1(O)C(=O)N(Cc2ccccc2)c2ccc(Br)cc21)c1ccccc1` (stereo not given): 99% (inactive).

For `CCOc1cc(C(=O)Nc2ccc(-c3nnc4n3CCCCC4)cc2)cc(OCC)c1OCC`, the survival was 69% (inactive). As for `Cc1cccc(NC(=O)N2CC=C(c3c[nH]c4ccccc34)CC2)c1C`, the figure is 73% (inactive); as for `CC(C)(C)OC(=O)N1CCC(c2c(C(=O)O)cnn2-c2ccc(F)cc2F)CC1`, 87% (inactive). As to `COc1ccccc1-c1cc(C(=O)Nc2cc(OC)c(OC)c(OC)c2)no1`, the survival is 25% (active). On to `Cc1ccc(S(=O)(=O)CCc2nnc(NC(=O)CCCC(=O)Nc3cc(C)on3)s2)cc1`, for which the survival is 104% (inactive). In the case of `COc1ccc(C)cc1NC(=O)N1CCN(c2cc(-c3noc(C)n3)ccc2C)CC1`, the survival was 88% (inactive).

For the molecule `COc1ccc(NC(=O)c2cc3cc(C)ccc3[nH]2)cc1`, the survival is 100% (inactive). As for `O=C(COc1ccccc1)Nc1nnc(S(=O)(=O)N2CCCCCC2)s1`, the figure is 79% (inactive). As for `CCc1nc2c(cnn2-c2ccccc2)c(=O)n1-c1ccc(Br)cc1`, the figure is 86% (inactive); as for `Cc1ccc(-n2c(SCC(=O)NC(C)(C)C)nc(O)cc2=O)cc1`, 107% (inactive); as for `CC1CCN(S(=O)(=O)c2ccc(C(=O)Nc3nc4ccc(F)cc4s3)cc2)CC1`, 46% (active). As for `COC(=O)CC(=O)CSc1nc(C)cc(C)c1C#N`, the survival was 80% (inactive). For the molecule `COCCCNC(=O)c1sc2ncccc2c1-n1cccc1`, the survival is 75% (inactive). The same measure for `CC(C)(C)c1ccc(OCC(=O)Nc2ccc(C(=O)OC3CCCCC3)cc2)cc1`: 71% (inactive).

Take `COc1ccc(-n2c(=O)c3c4c(sc3n(Cc3ccccc3)c2=O)CN(C(C)=O)CC4)cc1OC`: the survival is 67% (inactive). The same measure for `CCN1CCc2c(sc(-n3cccc3)c2C(C)NC(=O)Nc2ccc(Br)cc2)C1` (stereo not given): 102% (inactive); for `CC(C)c1nc2ccc(C(=O)NCCCN3CCN(c4ccccc4)CC3)cc2o1`: 120% (inactive); for `Cc1coc2c(C)c3oc(=O)c(CCC(=O)N4CCCCC4)c(C)c3cc12`: 44% (active). As to `Cc1cccc(N2CCN(c3ncnc4onc(C)c34)CC2C)c1` (stereo not given), the survival was 77% (inactive).

Turning to `Cc1ccc(C(=O)Nc2ccc3nc(N4CCCCC4)cc(C)c3c2)cc1F`, the survival was 55% (inactive). The same measure for `Cc1ccccc1-c1ccnc2[nH]n(-c3ccccc3)c(=O)c12`: 47% (active). Turning to `COc1ccc(C2C=C(c3ccccc3)Nc3nc(NC(C)=O)nn32)cc1` (stereo not given), the survival was 53% (inactive).

As to `COc1ccc(OC)c(NC(=O)c2cc3c(s2)-c2ccccc2SC3)c1`, the survival was 65% (inactive). For `Cc1ccc(CNC(=O)c2cc(-c3ccc(Cl)cc3)on2)cc1`, the survival is 93% (inactive). Turning to `Cc1ccc(CNS(=O)(=O)c2ccc3c(c2)CCN3S(C)(=O)=O)cc1`, the survival is 94% (inactive). As for `COc1ccc(CC(CC(=O)O)C(=O)NCc2ccccc2)cc1` (stereo not given), the figure is 81% (inactive); as for `COC(=O)c1cc(OC)c(OC)c(OC)c1NC(=O)c1cc(=O)n(C)c(=O)n1C`, 78% (inactive); as for `CC(C)CCOc1ccc(Oc2nc(N(C)C)nc(N(C)C)n2)nn1`, 62% (inactive).

With `CC(=O)c1cccc(-n2c(CCC(=O)O)ccc2-c2ccccc2)c1`, the survival was 74% (inactive). As for `COc1ccc(Nc2c3c(nc4ccc(NC(=O)/C=C/c5cccc(OC)c5OC)cc24)CCCC3)cc1OC`, the figure is 66% (inactive); as for `Cc1cccc(NC(=O)c2c(NC(=O)C(F)(F)F)sc3c2CCCCC3)c1`, -3% (active).

As to `Cc1ccc(-n2c(=O)c3c4c(sc3n(CC(=O)c3ccc(Cl)cc3)c2=O)CCC4)cc1C`, the survival is 168% (inactive). Take `COc1ccc(Cn2ccc3nc(C)c(C(=O)N4CCN(c5ccccc5F)CC4)cc3c2=O)cc1`: the survival is 63% (inactive).

As to `Cc1cccc(CC(=O)NC2CC(=O)N(c3ccccc3)C2)c1` (stereo not given), the survival was -5% (active). Turning to `O=C(O)CCc1ccc(-c2ccccc2)n1-c1ccc(C(=O)O)cc1`, the survival is 131% (inactive).

Turning to `Cc1ccc2sc(NC(=O)c3ccc4c(c3)OCCO4)nc2c1C`, the survival is 92% (inactive).

In the case of `CCC(C)OC(=O)/C(C#N)=C\c1ccc(-c2ccccc2Cl)o1` (stereo not given), the survival is 58% (active). Consider `COc1ccccc1NC(=O)C1=C(C)NC2=C(C(=O)CCC2)C1c1cc2c(cc1Br)OCO2` (stereo not given), for which the survival was 44% (active). With `CCc1ccccc1NC(=O)Cn1c(=O)n(Cc2ccccc2)c(=O)c2c(C)c(C(=O)N(C)C)sc21`, the survival was 67% (inactive). The same measure for `O=C(CSc1nnc(-c2ccccc2F)o1)N1CCc2ccccc21`: 100% (inactive); for `CC(=O)c1ccc(NS(=O)(=O)c2ccc(-c3cc(C)no3)s2)cc1`: 122% (inactive); for `COc1ccc(Cl)cc1NS(=O)(=O)c1cc(Br)cc2c1N(C(=O)C1CC1)CC2`: 55% (active).

On to `COc1ccc(NC(=O)NCCc2c(C)nn(C)c2C)c(OC)c1`, for which the survival is 90% (inactive). The same measure for `C#CCN1C(=O)C(O)(CC(=O)c2ccc(OC)c(OC)c2)c2cc(Br)ccc21` (stereo not given): 78% (inactive); for `O=C(Nc1ccccc1C(F)(F)F)N1CCC2(CC1)Oc1ccccc1C(=O)N2Cc1ccccc1F`: 67% (inactive). The same measure for `Cc1ccc(C)c(N2CCN(CCCNC(=O)c3ccc4nc(N5CCCCC5)sc4c3)CC2)c1`: 71% (inactive); for `CC(C)c1cnc2c(c1SCC(=O)Nc1cccc([N+](=O)[O-])c1)c(=O)n(C)c(=O)n2C`: 69% (inactive). The same measure for `COc1ccccc1NC(=O)CSc1nc2ccccc2c2nc(-c3ccccc3)nn12`: 90% (inactive); for `COc1cccc(NC(=O)c2csc3c2CCCCC3)c1`: 37% (active); for `COc1cccc(N2CCN(c3ncc4c(n3)CCN(Cc3ccc(Br)cc3)C4)CC2)c1`: 79% (inactive). Take `Cc1cccc(C)c1OCc1nc2c3cnn(-c4ccccc4Br)c3ncn2n1`: the survival is 69% (inactive). The same measure for `Cc1nn(-c2ccccc2)c2sc(C(=O)N/N=C/c3ccccc3)cc12`: 110% (inactive); for `Cc1ccc(-n2c(SCC(=O)NCc3ccccc3)nc3n[nH]c(C)c3c2=N)cc1Cl`: -5% (active).

With `CCCCCNC(=O)CCCCCn1c(=O)[nH]c2ccsc2c1=O`, the survival was 81% (inactive).

For the molecule `Cn1nc(C(=O)N2CCN(c3ccc(F)cc3)CC2)c2c1-c1ccccc1SC2`, the survival was 77% (inactive).

On to `O=C(Cn1c(=O)n(-c2ccc(Cl)cc2)c(=O)c2c3c(sc21)CCC3)c1ccc(F)cc1`, for which the survival was 51% (inactive). As for `CCc1cc(=O)[nH]c(SCc2nc(-c3cccc(Cl)c3)no2)n1`, the figure is 49% (inactive); as for `Cc1cccc(NC(=O)CN2C(=O)C3(SCC(=O)N3c3ccccc3)c3ccccc32)c1` (stereo not given), 123% (inactive). On to `CCOc1ccccc1N(C)C(=O)NCc1noc2ccccc12`, for which the survival was 108% (inactive). With `O=C(NCC(c1cccnc1)N1CCc2ccccc21)c1cccc(Br)c1` (stereo not given), the survival is 41% (active). For `COc1ccc(OC)c(-n2c3c(cc(-c4nc(-c5ccc(Cl)cc5)cs4)c2=O)C(=O)CC(C)(C)C3)c1`, the survival was 75% (inactive). On to `CN(C)c1ccc(C2C=C(c3ccccc3)Nc3nnnn32)cc1` (stereo not given), for which the survival was 52% (inactive). As for `Cc1cc(C)cc(NC(=O)C2CCCN2S(=O)(=O)c2ccc3nc(-c4ccccc4)[nH]c3c2)c1` (stereo not given), the survival was 38% (active). `CCc1ccc(NC(=O)Cn2c(=O)ccc3cc(S(=O)(=O)N4CCCC4)ccc32)cc1`: the survival is 144% (inactive). As for `CCc1ccccc1NC(=O)c1nn(-c2ccc(C)cc2)c(=O)c2c1c1ccccc1n2C`, the figure is 140% (inactive); as for `CN(C)c1cccc(C(=O)Nc2nc3ccc(S(=O)(=O)NC(C)(C)C)cc3s2)c1`, 47% (active).
